Compound activity: PubChem, National Center for Advancing Translational Sciences (NCATS)
Compounds with a hit are over-represented: about 7.3% of the library has one in this group of screens.
SMN2 splice enh: enhancers of SMN2 splice variant expression; 2.8% of 210,000 active; HEK293 SMN2-luciferase splicing reporter, luminescence, 30-36 h; Potency, µM (highest dose often 46.1 µM), for inactives: at the top dose activity change, positive = activation, actives largely listed as activators; note: % of control where 0% means no effect; nearly all actives have a fitted effect of over 55% in size
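HEK293 cells carry an SMN2 minigene-luciferase reporter in which exon 7 inclusion puts luciferase in frame. Cells were seeded at 2000 cells/well, attached for 10-12 hours, then exposed to compounds for 30-36 hours at 37C before ONE-Glo luminescence.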
KinaseGlo FLuc: counter-screen: inhibitors of Kinase-Glo firefly luciferase; Potency, µM (top dose mostly 38.3 µM), inactives show top-dose activity change, negative = inhibition, hits mostly inhibitors; 0.28% of 200,000 active; Kinase-Glo luciferase, ATP luminescence, 8 min; Q27757; note: % is set by controls: 0 for no effect and ±100 for the full control effect; nearly all actives have a fitted effect of over 60% in size
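Inhibition of Kinase-Glo luciferase light generation was assessed at 10 uM ATP in pH 7.2 imidazole buffer, with luminescence measured after eight minutes at ambient temperature.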
NPC1 prom act: NPC1 promoter activation; Huh7 NPC1 promoter luciferase reporter, 24 h; Potency, µM (top dose mostly 9.22 µM), without a hit: at the highest dose activation, actives largely listed as activators; 2.4% of 320,000 active; AID 485313; note: % of control where 0% means no effect; nearly all actives have a fitted effect of over 60% in size
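Compounds in DMSO were transferred onto Huh7 NPC1-luciferase reporter cells pre-incubated 2 h; after 24 h at 37 °C, Amplite reagent was dispensed and luminescence recorded 10 min later.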
ELG1 genotox: genotoxicity induction in ELG1-luciferase HEK293T cells; 1.3% of 330,000 active; HEK293T ELG1-luciferase reporter, luminescence, 16 h; AID 504466; Potency, µM (highest dose often 46 µM), for inactives: at the top dose activity change, positive = activation, actives largely listed as activators; note: % of control where 0% means no effect; nearly all actives have a fitted effect of over 60% in size
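Luminescence read-out: rising ELG1-luciferase signal, reflecting elevated ELG1 protein under genetic stress, flags genotoxic compounds. Cells were treated for 16 hr at 37 °C before ONE-Glo detection.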
Rab9 prom act: activates the Rab9 promoter; Huh7 Rab9 promoter-luciferase reporter, luminescence, 24 h; Potency, µM (highest dose often 9.22 µM), without a hit: at the highest dose activation, negative = inhibition, usual class: activators; 2.8% of 320,000 active; AID 485297; note: % of control where 0% means no effect; nearly all actives have a fitted effect of over 60% in size
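Cell-based reporter: Huh7 stable for Rab9 promoter-driven luciferase, plated in reduced-serum medium with 10% FBS at 1500 cells/well, compound-treated 24 h at 37 °C, luminescence read after 10 min reagent.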
FLuc modulator: counter-screen for miR-21 project: firefly luciferase inhibitors or activators | P08659 | purified FLuc, Km substrates, luminescence inhibition | Potency, µM (highest dose often 57.5 µM), inactives show at the highest dose activity change, negative = inhibition, hits mostly inhibitors | 6.9% of 360,000 active;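 note: plate controls were vehicle for no effect and reference inhibitor for full effect; nearly all actives have a fitted effect of over 55% in size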
Target sequence (P08659 whole entry, looked up): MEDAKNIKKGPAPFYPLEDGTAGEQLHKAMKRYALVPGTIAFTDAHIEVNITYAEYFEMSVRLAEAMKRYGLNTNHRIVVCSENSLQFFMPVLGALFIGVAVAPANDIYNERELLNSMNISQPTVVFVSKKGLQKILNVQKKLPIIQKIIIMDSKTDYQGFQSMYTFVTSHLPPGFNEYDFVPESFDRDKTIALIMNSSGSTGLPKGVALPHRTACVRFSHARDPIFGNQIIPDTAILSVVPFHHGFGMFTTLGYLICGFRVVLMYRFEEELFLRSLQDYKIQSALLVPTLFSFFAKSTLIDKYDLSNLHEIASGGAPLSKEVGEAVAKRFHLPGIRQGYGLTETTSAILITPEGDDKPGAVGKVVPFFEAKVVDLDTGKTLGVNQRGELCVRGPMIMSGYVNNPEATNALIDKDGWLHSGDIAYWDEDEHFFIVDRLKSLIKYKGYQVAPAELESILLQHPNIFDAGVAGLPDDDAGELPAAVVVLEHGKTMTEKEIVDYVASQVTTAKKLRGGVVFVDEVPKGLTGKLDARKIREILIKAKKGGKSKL
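Purified P. pyralis luciferase (10nM final) with 10uM D-luciferin and 10uM ATP (Km levels) in 50mM Tris acetate pH 7.5, 10mM Mg acetate, 0.01% Tween-20, 0.05% BSA; qHTS 6-point titration, ~60 µM downward; luminescence read.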
An asterisk follows results filed as active; ? = inconclusive; · = not tested or not shown; [ ] = another dose, or the depositor's remark. Calls come from the whole dose curve; as a rule, active = well fitted curve in the direction sought with a large enough effect; inconclusive = small, poorly fitted or top-dose-only effect, or another doubt; inactive = no such curve, though single readings can be large; an effect the other way counts as inactive or inconclusive. Potency is the fitted concentration of half-maximal effect.

SMILES | SMN2 splice enh | KinaseGlo FLuc | NPC1 prom act | ELG1 genotox | Rab9 prom act | FLuc modulator
O=c1c2ccccc2nnn1CSc1nnc2ccccn12 | 13µM* | -9% | 3.5µM* | 18µM* | 3.2µM* | 15µM*
COc1ccc(C(=O)Nc2nc3c(s2)Cc2cc(OC)ccc2-3)cc1 | -38% | -4% | -1% | -8% | 5% | ?
CSc1ncc(Cl)c(C(=O)Nc2ccc(S(=O)(=O)N3CCC(C)CC3)cc2)n1 | -56% | · | · | · | · | -3%
CCOC(=O)c1cnc2c([N+](=O)[O-])cnn2c1C | 10% | -3% | 8% | -2% | -1% | -4%
Cc1c(C(=O)O)cccc1-c1ccc(/C=C2/NC(=O)N(c3ccccc3)C2=O)o1 | · | 2% | ? | 13% | 1µM* | 9.5µM*
CC(C)(C)c1ccc(C(=O)NC(=S)Nc2nc3c(s2)CCCC3)cc1 | -52% | 1% | 28% | ? | ? | 5.4µM*
Cc1nn(CCC(=O)Nc2ccc(Cl)cc2)c(C)c1S(=O)(=O)N1CCCCC1 | · | · | · | · | · | -11%
CN(C(=O)c1ccc2c(c1)N(Cc1ccccc1F)C(=O)c1ccccc1S2(=O)=O)C1CCCCC1 | -7% | · | · | · | · | -3%
COc1ccc(NC(=O)c2cc3ccccc3cc2O)cc1 | · | · | 2.2µM* | ? | 2.2µM* | 0.95µM*
Cc1nn(-c2ccccc2)c(C)c1-c1cc(C(=O)N/N=C/c2ccc(O)cc2)[nH]n1 | · | · | -1% | -6% | 1% | 21µM*
CNC(=S)N/N=C/c1c(C)nn(-c2ccccc2)c1Cl | ? | -3% | 12% | ? | 29% | ?
COc1cc(/C=N/OCC(=O)NC2CCCCC2C)ccc1OCc1ccc(Cl)cc1 (configuration not stated) | ? | 2% | ? | 18µM* | 2.8µM* | 6.7µM*
c1coc(-c2nnc(-c3cccs3)o2)c1 | 11µM* | -6% | ? | ? | ? | ?
CCc1cccc(C)c1NC(=O)COCc1cc(-c2ccc3c(c2)OCO3)on1 | · | · | · | · | · | -19%
Cc1cc(/C=C2\C(=N)N3N=C(S(C)(=O)=O)SC3=NC2=O)c(C)n1Cc1ccccc1 | -15% | -2% | -4% | 1% | -4% | 17µM*
COc1ccc(OC)c(CNC(=O)C2CCN(S(=O)(=O)c3cn(C)cn3)CC2)c1 | · | · | · | · | · | 3%
Cc1nc(-c2ccc(NC(=O)c3ccc(Br)o3)cc2)cs1 | · | · | 1.8µM* | 2.9µM* | 0.79µM* | 1.5µM*
CN=C1S/C(=C\c2ccc(SC)cc2)C(=O)N1C | · | · | ? | 10µM* | 17% | 12µM*
Cc1cccc(C)c1OCc1cc(C(=O)N2CCCC2c2nonc2C)no1 (configuration not stated) | · | · | 4% | -3% | 7% | -3%
CCCCOc1ccc(C(=O)Nc2ccc3c(c2)CCCN3C(=O)c2cccs2)cc1 | · | · | · | · | · | -10%
O=C(CSc1nc2ccsc2c(=O)n1NC(=O)c1ccccc1)Nc1nccs1 | 20µM* | -1% | 12% | 7% | 25% | -7%
COC(=O)Cn1ncc2c(C)n(Cc3ccccc3)c(C)c2c1=O | 18µM* | -5% | ? | 21µM* | ? | 12µM*
O=C(/C=C/c1ccc(Br)cc1)c1ccco1 | -3%[1.84 µM] | -5% | 1% | ? | 4% | 3.4µM*
O=C(O)c1ccc(N/N=C/c2ccc(OC(=O)c3cccc(Cl)c3)cc2)cc1 | · | · | ? | -4% | ? | 19µM*
Cc1ccc(CN2C(=O)C3(c4ccccc42)N(c2cccc(C(F)(F)F)c2)C(=O)CS3(=O)=O)cc1 (configuration not stated) | · | · | · | · | · | 2%
SMILES | SMN2 splice enh | KinaseGlo FLuc | NPC1 prom act | ELG1 genotox | Rab9 prom act | FLuc modulator
CSc1ccc(/C=C/C(=O)c2ccc(NC(C)=O)cc2)cc1 | 5% | 2% | 13% | 0% | 18% | 3µM*
O=C(Nc1ccccc1)Nc1ccc(Cl)c([N+](=O)[O-])c1 | -4% | 0% | 13% | -11% | 12% | 19µM*
CSc1ccc(/C=C(\C#N)C(=O)NC2CCCCC2)cc1 | -7%[1.84 µM] | -5% | -2% | 1% | -4% | 3%
Clc1nc2ccccc2cc1-c1nnn(-c2ccccc2)n1 | · | · | 3.2µM* | 16µM* | 1.6µM* | 2.4µM*
Cc1nnc2nc(-c3ccccc3)nc(-c3ccccc3)n12 | · | · | -1% | -5% | 9% | -7%
CC(C)=CCl | 25% | · | · | · | · | ·
Cc1cc(C)c(S(=O)(=O)Nc2cc(SCC(=O)O)c(O)c3ccccc23)cc1C | -115% | -2% | 8% | -10% | 5% | ?
Cc1nn(-c2ccccc2)c(Cl)c1/C=N/NC(=O)OC(C)(C)C | 18µM* | 5% | 2.8µM* | 9% | 2µM* | 15µM*
CCOc1ccc(N(CC)S(=O)(=O)N2CCCC(C(=O)Nc3ccc(OC)c(OC)c3)C2)cc1 (configuration not stated) | · | · | · | · | · | -13%
CC(=O)c1cccc(NC(=O)c2cnn3ccccc23)c1 | · | ? | 5µM* | 12µM* | 3.2µM* | 12µM*
CCOc1ccc(NC(=O)CN2CCN(c3ccc(Cl)cc3)CC2)cc1 | · | · | · | · | · | 0%
CCCCOc1ccc(C2=CSC3=NCCN23)cc1[N+](=O)[O-] | · | · | -1% | 8% | -3% | -1%
CC(=O)Nc1ccc(-c2csc(Nc3cccc(C)n3)n2)cc1 | · | -2% | 1.8µM* | 16% | 1.6µM* | 9.5µM*
O=C(NOCc1ccccc1)c1ccc(Cl)cc1 | · | · | 0.71µM* | ? | 0.5µM* | 1.2µM*
Cc1cc(C)c(NC(=O)Cn2c(=O)nc(-c3ccccc3)c3cc(Cl)ccc32)c(C)c1 | · | · | · | · | · | -13%
COCCN(C(=O)c1ccccc1F)c1nc(-c2ccc(OC)cc2)cs1 | · | · | ? | 10% | 22% | ?
CC(=O)Nc1cccc(/C(C)=N/NC(=O)c2cc(-c3ccncc3)nc3ccccc23)c1 | · | · | -2% | -3% | 0% | ?
Cc1ccc2c(cnn2C(=O)CCC(=O)N2CCCCC2)c1 | · | · | -1% | -14% | 1% | 12µM*
Nc1nn(-c2cccc(F)n2)cc1-c1ccccc1 | 14µM* | -18% | 2µM* | 2.9µM* | 0.63µM* | 3µM*
CCC(=O)N1CCc2cc(S(=O)(=O)NC(C(=O)NCCc3ccccc3)C(C)C)ccc21 (configuration not stated) | -5% | · | · | · | · | -4%
Cc1cc(C(=O)NC2=NCCS2)cs1 | 11µM* | -3% | 2.5µM* | 16µM* | 1.6µM* | 8.5µM*
COC(=O)c1ccccc1NC(=O)CCc1c(C)nc2cc(-c3ccc(Cl)cc3)nn2c1C | -32% | · | · | · | · | ?
CCOC(=O)N/N=C/c1c(C)nn(-c2ccccc2Cl)c1Cl | 13µM* | 1% | ? | ? | ? | 9.5µM*
O=C(N/N=C/c1ccccc1OC(=O)c1ccc2c(c1)OCO2)c1ccccc1 | · | 4% | 0% | ? | -7% | ?
COc1ccc(CCNC(=O)Cn2nnc(-c3ccc(N(C)C)cc3)n2)cc1OC | -57% | -1% | 0% | 0% | 0% | 17µM*
CCN(c1cccc(C)c1)S(=O)(=O)c1nnc(NC(=O)c2cccs2)s1 | · | · | · | · | · | -14%
